One assay deals with ZNF548. The assay is described as follows: pooled miR-30 sensor sort-seq; sequence = guide strand. The note with it: shRNA.
Regarding TGTCTCACTAGGGTGGACCTTC, the sensor-assay potency score (higher = more potent) is -0.0557.

ATTCATAAGACCTTTCTCCTGT returned a sensor-assay potency score (higher = more potent) of 0.892.

In turn, TTATAAGGTCTTTCTCCGGTGT came in with a sensor-assay potency score (higher = more potent) of -0.00393.

TTTCTGGTGATGAACCAGGTGA yielded a sensor-assay potency score (higher = more potent) of -0.687.

In turn, TTCTCTGTCCTCTGTGTCCCTG came in with a sensor-assay potency score (higher = more potent) of -0.777.

For TTGTAACCTCTGACACTCCTAC, the sensor-assay potency score (higher = more potent) was -0.158.

For the sequence TTCACTAGTGTGAACTGTCTGA, the sensor-assay potency score (higher = more potent) amounted to 0.39.

In the next assay the target is ZNF550. The assay is described as above. The note with it: shRNA.
TGCTGCATGAGGTACGACCTGC showed a sensor-assay potency score (higher = more potent) of -0.586.

For TTTCATTCCAGTGTGAACCCTC, the sensor-assay potency score (higher = more potent) was 0.423.

TTTACCTTTCTGCATTTCCAAA: the sensor-assay potency score (higher = more potent) was -1.66.

The sequence TGCTGTATGAGTTCTGAGCTGC registered a sensor-assay potency score (higher = more potent) of 0.178.

As for TCTGTCACCTAGTGAAACCAGA, the sensor-assay potency score (higher = more potent) is -0.609.

ATGAGTTCTGAGCTGCATCTGA gave a sensor-assay potency score (higher = more potent) of -0.453.

The sequence ATTCATGGAGAACATCTGCTGA gave a sensor-assay potency score (higher = more potent) of -0.38.

Sequence TTGAGGTTGAAGATTCCAGAGT displayed a sensor-assay potency score (higher = more potent) of -1.04.

For TTGAGCTCTGGCTAAAGGCTTT, the sensor-assay potency score (higher = more potent) was -0.685.

As to TTCGACATTGACTACACTCATA, the sensor-assay potency score (higher = more potent) was -1.1.

TTCATGGAGAACATCTGCTGAT: the sensor-assay potency score (higher = more potent) came to 0.0411.

Take TTGTGGAGGTCTGTCTCCGGTG: the sensor-assay potency score (higher = more potent) was -1.27.
Note: reference of the scale not given here.
